# Results taken from PubChem BioAssay (NCI).
# About 83,000 compounds went through this panel and 20% of them were active in at least one assay; those are over-represented in the sample as a whole.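 Results are percent growth after 48 hours of single-concentration exposure. 100 means growth as in untreated cells, lower positive values show inhibition; negative values down to -100 show cell death.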 A number with no mark means an inactive call. The source made the active and inactive calls. The calls were made as follows: active = growth percent below 10; inactive = the rest.
# Legend:
# Assay in all cases: NCI-60 one-dose screen, 48 h (100 = growth as untreated, 0 = no growth, -100 = all killed)
# Details in all cases: 10 µM unless noted
# NCI-H23 lung = test system: NCI-H23 lung
# NCI-H226 lung = test system: NCI-H226 lung
# NCI-H322M lung = test system: NCI-H322M lung
# HOP-62 NSCLC = test system: HOP-62 NSCLC
# NCI-H460 lung = test system: NCI-H460 lung
# HOP-92 NSCLC = test system: HOP-92 NSCLC
# NCI-H522 lung = test system: NCI-H522 lung
# A549/ATCC NSCLC = test system: A549/ATCC NSCLC
# 786-0 renal = test system: 786-0 renal
# COLO 205 colon = test system: COLO 205 colon
Structure (SMILES),growth (NCI-H23 lung),growth (NCI-H226 lung),growth (NCI-H322M lung),growth (HOP-62 NSCLC),growth (NCI-H460 lung),growth (HOP-92 NSCLC),growth (NCI-H522 lung),growth (A549/ATCC NSCLC),growth (786-0 renal),growth (COLO 205 colon)
N#Cc1nn(-c2ccccn2)c(N)c1C#N,105%,106%,107%,97.1%,106%,101%,67.4%,97.5%,98%,106%
CCCCCCCCNC(=O)[C@@H](N)CSCOC(C)=O,87.4%,104%,89.8%,66.7%,72.9%,122%,90.6%,84.3%,106%,109%
COc1ccc2c(O)cc3c(c2c1)[C@H](CCl)CN3C(=O)c1cc2cc(NC(=O)CCN3CCOCC3)ccc2[se]1,-50.7% (active),-12.5% (active),-87.8% (active),-79.7% (active),-7.37% (active),94.8%,-82.5% (active),-29.5% (active),-59.8% (active),-78.2% (active)
CN(C)C(=O)OCc1ccc2c(Cl)cc(Cl)c(O)c2n1,51.2%,68.3%,53.8%,27.3%,31.3%,58.8%,65.1%,25%,48.7%,104%
CCOC(=O)CC1CSC(N/N=C/c2ccc(O)cc2)=N1 (stereo not given),102%,105%,98.6%,91%,112%,80.3%,97%,102%,89.9%,111%
C=CC(=O)NCc1cccc(Nc2ncc(Br)c(NCCCNC(=O)C3CCC3)n2)c1,-37% (active),-0.669% (active),-13.1% (active),-26.9% (active),-41.9% (active),-11.5% (active),-38.8% (active),-9.64% (active),-35.2% (active),-25.7% (active)
O=C(/C=C\c1ccc(O)c(O)c1)c1ccccc1O,86.5%,71.4%,79.7%,98.7%,61.5%,55.6%,-61.3% (active),55.7%,100%,80.6%
COC(=O)c1sc(-c2ccc(C)cc2)cc1O,99.1%,109%,94.2%,109%,101%,105%,105%,103%,96.7%,107%
O=C1c2c(c3c4cccnc4[nH]c3c3ccc4ccccc4c23)C(=O)N1O,35.5%,72.3%,77.8%,55.8%,32.4%,81.7%,19.9%,83.6%,68.5%,57.6%
NS(=O)(=O)Oc1cccc(-c2nc3sccn3c2-c2ccccc2)c1,76.2%,85.4%,89.7%,50.2%,38.9%,45.8%,61.5%,52.6%,65.5%,69.7%
O=C(O)c1cc2ccccc2s1,101%,98.2%,110%,96.9%,104%,90%,107%,104%,106%,113%
COc1cc2c(c(OC)c1OC)CCC(c1cccc(C(=O)Nc3ccccc3Br)c1)O2 (stereo not given),97.2%,92.3%,94.9%,92.3%,104%,66.3%,80.1%,81.2%,76.2%,90.5%
CCN(CC)c1ccc(/C=N/NC(=O)c2ccccc2Nc2ccnc(C(F)(F)F)c2)c(O)c1,40.4%,8.93% (active),39.7%,28%,4.43% (active),19.9%,42.9%,35.8%,16.6%,25.7%
CC1=C2[C@@H](CC1)[C@]1(C)O[C@@](C(C)C)(C[C@H]1OC(=O)CO)[C@H]2OC(=O)CCCc1ccccc1,81.4%,61.4%,90%,39.5%,68%,37.4%,45.1%,58.4%,79.2%,55.1%
Cc1[nH]c(C(=O)Nc2ccc(C(N)=O)cc2OC(C)C)c(Cl)c1Cl,97.6%,107%,100%,92.7%,85.1%,73.3%,91.7%,100%,102%,115%
Nc1cc(-c2ccc(Cl)cc2)nn1-c1nc(-c2ccc(Br)cc2)cs1,100%,96.3%,93.3%,97.9%,105%,90%,84.2%,88.1%,93.6%,100%
CC(=O)CC(=O)c1ccccc1.[Cu+2],97.1%,114%,105%,119%,110%,120%,97.5%,104%,107%,116%
c1ccc(-c2nc(N3CCNCC3)c3oc(-c4ccccc4)nc3n2)cc1,-66.8% (active),-41.6% (active),-95.1% (active),-67.9% (active),-81.1% (active),-53.1% (active),-28.3% (active),-44.8% (active),-74.1% (active),-39.7% (active)
CC(=O)OCCOc1cc(Cl)c(Cl)cc1Cl,97.4%,101%,112%,103%,109%,82.3%,86.6%,90.8%,100%,121%
Cn1ccnc1C(=O)/C=C/c1ccc(C(=O)Nc2c(F)c(F)c(F)c(F)c2F)cc1,-28.5% (active),13%,6.92% (active),1.97% (active),-41% (active),49.7%,4.29% (active),6.57% (active),-34.6% (active),-24.2% (active)
C=CCn1c(SCC(=O)Nc2ccc(C(=O)/C=C/c3ccc(Cl)cc3)cc2)nnc1-c1ccccc1,95%,94.7%,96.7%,97%,106%,93.2%,82.2%,93.2%,81.8%,105%
O=C(/C=C/c1ccco1)c1ccc(Nc2ccnc3cc(Cl)ccc23)cc1,82.1%,111%,39.3%,104%,36%,41.5%,81.9%,62%,76.6%,90.4%
Cc1c2ccncc2c(C)c2c1c1ccccc1n2CCCCCC(=O)O,84.7%,75.6%,96.1%,83%,97.1%,80.6%,101%,89.8%,103%,109%
CCCC[N+]1(C)CCN=C1Cc1ccccc1 (stereo not given),101%,97.6%,99.9%,105%,110%,90.9%,88.5%,87.8%,101%,111%
COc1cc2c(cc1-c1c(C)noc1C)ncc1nc(C3CCOCC3)n(C3CCC(OC(F)F)CC3)c12 (stereo not given),56.7%,67.9%,52.4%,30.4%,72.6%,21.8%,3.74% (active),57.4%,51.8%,22.6%
CCN1C(=O)N(CC)C2C1NC(=S)N2/N=C/C=C/c1ccccc1 (stereo not given),21.4%,-10.1% (active),46.1%,29.3%,5.19% (active),27.8%,-2.87% (active),16.9%,25.6%,-30.4% (active)
